BAZ2B block: qHTS Assay for Inhibitors of BAZ2B; Bromodomain adjacent to zinc finger domain protein 2B (Homo sapiens), Q9UIF8; AlphaScreen BAZ2B-H3K14Ac peptide displacement; Potency, µM (highest dose often 114 µM), inactives show at the top dose activity change, negative = inhibition, hits mostly inhibitors; hit rate 4.4% among 360,000; AID 504333, 2011; note: % is set by controls: 0 for no effect and ±100 for the full control effect; nearly all actives have a fitted effect of over 60% in size
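AlphaScreen displacement: compounds (up to 110uM) incubated 30 min at room temperature with a preformed 50 nM BAZ2B/50 nM biotinylated H3K14Ac peptide complex in PBS pH 7.4 with Tween-20. Donor and acceptor beads at 10 ug/mL final added, 20 min light-protected before reading.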
JMJD2A Tudor inh: qHTS Assay for Inhibitors of JMJD2A-Tudor Domain | AlphaScreen JMJD2A-Tudor / H3K4me3 peptide binding | Potency, µM (series often up to 114 µM), for inactives: top-dose activity change, negative = inhibition, actives largely listed as inhibitors | hit rate 4.4% among 390,000 | AID 504339, 2011; note: % is set by controls: 0 for no effect and ±100 for the full control effect; nearly all actives have a fitted effect of over 50% in size
Sfp inh: qHTS Assay for Inhibitors of Bacillus subtilis Sfp phosphopantetheinyl transferase (PPTase) | 4'-phosphopantetheinyl transferase ffp (Bacillus subtilis), Q9F4F7 | Biochemical Sfp PPTase activity, qHTS | Potency, µM, without a hit: largest response in the series, negative = inhibition, actives largely listed as inhibitors | hit rate 3.5% among 310,000 | AID 1490, 2009;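 note: the enzyme is Sfp with the accession as filed and its product quenches rhodamine fluorescence; 0% = enzyme reaction without inhibitor and -100% = no enzyme wells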
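Fluorescence-quenching assay: 15 nM Sfp-PPTase preincubated 15 min at room temperature with compound, then 5 uM rhodamine-CoA and 12.5 uM BHQ-2-labelled YbbR peptide added. Fluorescence (ex 525/em 598 nm) read at start and after 30 min; difference gives rate.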
HP1b binding inh: HTS for Inhibitors of HP1-beta Chromodomain Interactions with Methylated Histone Tails; Chromobox protein homolog 1 (Homo sapiens), P83916; AlphaScreen HP1-beta / biotin-H3K9me3 peptide binding; Potency, µM (top dose mostly 114 µM), inactives show top-dose activity change, negative = inhibition, hits mostly inhibitors; hit rate 0.56% among 390,000; AID 540317, 2011; note: nearly all actives have a fitted effect of over 70% in size
Target sequence (P83916 whole entry, looked up): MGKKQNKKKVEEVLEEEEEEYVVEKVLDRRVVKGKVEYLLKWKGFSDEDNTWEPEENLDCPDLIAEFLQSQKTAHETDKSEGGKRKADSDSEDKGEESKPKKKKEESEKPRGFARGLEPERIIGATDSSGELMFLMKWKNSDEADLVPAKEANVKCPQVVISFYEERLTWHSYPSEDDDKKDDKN
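HP1-beta protein (50 nM final) preincubated 30 min at room temperature with biotinylated H3(1-18)K9me3 peptide (50 nM) in PBS pH 7.4, 0.01% Tween-20, then compound added for 30 min. AlphaScreen streptavidin donor/nickel chelate acceptor beads (10 ug/mL final), 30 min dark, luminescence read.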
G9a inh: qHTS Assay for Inhibitors of Histone Lysine Methyltransferase G9a. G9a H3K9 monomethylation, AlphaScreen, 2 h. hit rate 8.8% among 350,000. AID 504332, 2011. Potency, µM (titrated, usually from 102 µM), inactives show top-dose activity, negative = inhibition, actives largely listed as inhibitors; note: % is set by controls: 0 for no effect and ±100 for the full control effect; nearly all actives have a fitted effect of over 75% in size
Target sequence (Q96KQ7 913-1193 limits assumed): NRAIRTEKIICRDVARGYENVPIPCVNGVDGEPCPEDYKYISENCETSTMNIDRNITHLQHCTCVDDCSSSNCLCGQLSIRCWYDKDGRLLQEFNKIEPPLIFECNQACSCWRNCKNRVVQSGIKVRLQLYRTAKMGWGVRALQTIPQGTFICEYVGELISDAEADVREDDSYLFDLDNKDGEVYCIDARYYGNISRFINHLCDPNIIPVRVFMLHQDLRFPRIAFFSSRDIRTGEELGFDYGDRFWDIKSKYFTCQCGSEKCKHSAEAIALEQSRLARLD
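G9a (20 nM) was preincubated 15 min with compound, then reacted 2 h at room temperature with 500 nM biotin-H3K9 peptide and 20 µM SAM. Monomethyl-H3K9 detected by AlphaScreen using anti-H3K9me1 antibody.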
Starred values were filed as active, the others as inactive; ? = inconclusive; / = no result given; [ ] = another dose, or the depositor's remark. In the library only some 12% were active in any assay of this set; here they are far more common. Calls come from the whole dose curve; as a rule, active = well fitted curve in the direction sought with a large enough effect; inconclusive = small, poorly fitted or top-dose-only effect, or another doubt; inactive = no such curve, though single readings can be large; an effect the other way counts as inactive or inconclusive. Potency is the fitted concentration of half-maximal effect.

SMILES | BAZ2B block | JMJD2A Tudor inh | Sfp inh | HP1b binding inh | G9a inh
Cc1ccc(N(Cc2ccco2)C(=O)c2ccc(N3CCCCC3)c([N+](=O)[O-])c2)cc1 | ? | 18µM* | -16% | ? | ?
CCCCC(=O)NC(=S)Nc1nnn(CCC)n1 | 71µM* | 3.5µM* | 14µM* | -2% | 10µM*
COc1ccc2sc(-c3ccccc3OC)c(-c3ccc4c(c3)OCCO4)c2c1 | -1% | -10% | / | ? | -18%[0.501 µM]
COc1ccc(NC(=S)NC(NC(=O)CCl)C(Cl)(Cl)Cl)c([N+](=O)[O-])c1 (stereo not given) | ? | ? | 25µM* | ? | 25µM*
COc1ccccc1-n1cnc2cc(NS(=O)(=O)c3ccc(Br)cc3)ccc21 | -7% | -31% | 12% | 3% | -4%
O=C(O)CNc1nc(-c2ccccc2)nc2c1oc1ccccc12 | 0% | -3%[11.4 µM] | 29% | 27% | -35%
C=Cc1c(C)c2cc3[nH]c(cc4nc(cc5nc(cc1[nH]2)C(C)=C5CCC(=O)O)C(CCC(=O)O)=C4C)c(C)c3C=C | 40µM* | 20µM* | 0% | 193% | 5%[59 µM]
Cc1cc(C)cc(NC(=O)N(CCC#N)Cc2cccs2)c1 | 3% | -3% | -2% | 19% | 8%
Cc1cc(C)n2nc(C(=O)OCC(=O)Nc3ccc(C)c(F)c3)nc2n1 | / | -6% | / | 28% | /
Cc1ccc(OCC(=O)Nc2ccc(CN3CCOCC3)cc2)cc1C | -11% | -7% | 14% | 40% | ?
Cc1ccccc1Nc1c(-c2cccnc2)nc2cccc(C)n12 | ? | -27% | 8% | 30% | -28%
CCn1c(O)c(C=Nc2ccccc2)oc1=S | 8% | -21% | ? | -19% | 28µM*
CCN1C/C(=C\c2cccc(C)c2)c2nc3ccccc3c(C(=O)O)c2C1 | ? | / | 79µM* | / | 17%[0.501 µM]
CCOCCCNCc1c(Cl)cccc1Cl | ? | 5µM* | ? | ? | ?
Cc1ccc(CN2C(=O)c3ccccc3C2C(=O)NCC2CCCO2)cc1 (stereo not given) | 4% | -19% | -7% | 38% | 5%
Cc1ccc(S(=O)(=O)N2[C@@H](c3ccc(Cl)cc3)C(C(=O)O)=CC[C@H]2c2cccs2)cc1 | 5% | -6% | / | 28% | 4%[2.33 µM]
CCNc1nc(NCC)n2c(SCc3nc4ccccc4c(=O)[nH]3)nnc2n1 | -4% | -7% | 14% | 25% | 2%[12.7 µM]
Nc1c2c(nc3ccn(-c4ccccc4)c(=O)c13)CCCCC2 | 5% | -12% | 17% | 9% | ?
O=c1[nH]cnc2c1[nH]c(=S)n2C1O[C@@H](CO)[C@H](O)[C@@H]1O (stereo not given in full) | / | ? | / | 4%[57 µM] | /
CCCCn1nnc(NC(=S)NC(=O)c2ccc(-c3cccc(Cl)c3Cl)o2)n1 | -8% | ? | ? | -24% | 45µM*
CCOc1ccc(CC(=O)C2C(=O)CC(C)(C)CC2=O)cc1OCC | ? | 18µM* | ? | 55% | 10µM*
COc1ccc(NC(=S)Nc2cc(-c3ccccc3)[nH]n2)cc1Cl | ? | 56µM* | ? | ? | ?
CCCCNC(=O)C1CCN(C/C(C)=C/c2ccccc2)CC1 | 50µM* | 6.3µM* | -16% | -9% | ?
NC(=Nc1ccc(N)cc1)C(N)=Nc1ccc(N)cc1 | 5.6µM* | 25µM* | 3% | -25% | ?
CCOCCCNC(=O)C1CCN(S(=O)(=O)c2cc(Br)cc3c2N(C(=O)CC)CC3)CC1 | 0% | -8% | 9% | 8% | 0%
SMILES | BAZ2B block | JMJD2A Tudor inh | Sfp inh | HP1b binding inh | G9a inh
CCOC(=O)c1c(-c2ccccc2)oc2cc(CN(C)C)c(O)c(CN(C)C)c12 | / | 50µM* | / | -18% | /
NCCC(=O)N[C@@H](Cc1cnc[nH]1)C(=O)O | / | / | 12% | / | /
COc1ccc(NC(=S)N(CCc2c(C)[nH]c3ccc(C)cc23)Cc2cccs2)cc1 | ? | ? | 0% | 11% | 50µM*
CCOC(=O)NNc1ccc(C(F)(F)F)cn1 | 1% | 10µM* | ? | 12% | 7%
O=C(CNC(=O)c1ccc2ccccc2c1)NC1CCCCC1 | / | -3% | / | 27% | /
Oc1ccc(Br)cc1CNc1cccc2cccnc12 | ? | ? | -1% | 19% | 16%[0.501 µM]
COc1ccc(C(N)=S)c(OC)c1 | -4% | -12% | 45µM* | -12% | 8.9µM*
O=C1NN(c2ccc(Cl)c(Cl)c2)C(=O)/C1=C/c1cccc(OC(=O)c2cccs2)c1 | 50µM* | / | ? | / | ?
CCN1CCN(c2ncc3c(n2)CCN(Cc2cc(Br)cs2)C3)CC1 | 50µM* | 79µM* | / | 4% | 22µM*
COc1ccc(NC(=O)CSc2nnc(NC(=O)Nc3ccc(OC)cc3)s2)cc1 | -18% | -11% | / | 33% | ?
COc1cc(NC(=O)Nc2cccc(Cl)c2)c(OC)cc1NC(=O)CN1CCCCC1 | 40µM* | 45µM* | 4% | ? | 13µM*
COc1c2ccoc2nc2c(OC)c(O[C@@H]3O[C@H](C)[C@@H](O)[C@@H](O)[C@H]3O)ccc12 | / | / | 6% | / | /
COc1ccc(Cn2nnnc2C(c2ccccn2)N2CCN(c3cc(Cl)ccc3C)CC2)cc1 (stereo not given) | ? | ? | 2% | 6% | 22µM*
O=C(CNC(=O)c1ccc2ccccc2c1)NCc1ccc(F)cc1 | -30% | -5% | 7% | 1% | 1%
COc1ccc(CNc2cccc3[nH]c(C(F)(F)F)nc23)cc1 | ? | ? | -1% | 18% | -13%[2.33 µM]
c1ccc(CCc2nn3c(-c4ccncc4)nnc3s2)cc1 | 5% | -10% | ? | -22% | ?
O=C1C(=C(O)c2ccccc2)C(=O)c2ccccc21 | -5% | 89µM* | -15% | -1% | ?
COc1ccc(C2=CC(=O)OC3(CCCC3)O2)cc1 | ? | 1% | 2% | 19% | 45µM*
CCOc1ccc(-n2c(SCc3ccc([N+](=O)[O-])cc3)nnc2-c2ccccc2)cc1 | -30% | 56µM* | 0% | 0% | ?
Cc1ccc(C)c(NC(=O)CSc2nc(=O)n(CCN3CCOCC3)c3c2CCC3)c1 | -27% | -12% | / | 20% | 4%[59 µM]
CC(=O)Nc1ccc(C2Sc3ccccc3NC3=C2C(=O)c2ccccc23)cc1 (stereo not given) | / | 13µM* | / | ? | 18µM*
C[C@]12CCC3c4ccc(OS(=O)(=O)O)cc4CCC3C1CCC2=O (stereo not given in full) | / | / | 4% | / | -28%[2.33 µM]
COC(=O)C(C(=O)OC)C(C(=O)OC)C(C(=O)OC)C(=O)OC | 5% | -24%[11.4 µM] | 12% | 54% | 7%[59 µM]
CCC(=O)Nc1cc(C)c(NC(=O)C23CC4CC(CC(C4)C2)C3)cn1 | 13% | 1% | -13% | 51% | 1.1µM*
O=C(Nc1ccncc1)C1CCN(S(=O)(=O)c2c(Cl)cccc2Cl)CC1 | 5% | -15% | / | 11% | 8%[0.501 µM]
Cc1[nH]c2ccccc2c1CCCO | -23% | -20% | 18% | 0% | 5%
Cc1cc2c(=O)n(Cc3ccco3)c(SCC(=O)c3ccc(Cl)s3)nc2s1 | -9% | -28% | 18µM* | 26% | -26%[12.7 µM]
Cc1ccc(C2=NN=C(NC(=O)CSc3nnc4c5ccccc5n(C)c4n3)SC2)cc1 | -10% | ? | 3% | 15% | 45µM*

From PubChem
